# Only some compounds are listed: those with a hit (about 2.5% of all), similar ones and a draw of the others.
# UBC13 inh: human UBC13 polyubiquitination inhibition; inhibition, % at 20 µM; P61088; UBC13 polyubiquitin chain formation, TR-FRET; 0.47% of 330,000 active; in the data active = inhibition above about 45%, passing the limit was not always enough; inconclusive = no clear call, values can overlap the other calls
# MEKK3 PB1 HTS: modulators (inhibitors or enhancers) of MEK5 binding to human MEKK3 PB1 domain | bead-based flow cytometry, Alexa488-MEK5 binding to MEKK3; actives lie on both sides; 0 = blocked by unlabeled MEK5, 100 = vehicle | 1.4% of 290,000 active | binding response (% of control), % at 10 µM;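 active = binding response more than 3 SD above or below the average of its plate-row segment, actives on both sides; inconclusive = wells at one plate position flagged as instrument error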;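 note: Alexa488 bead fluorescence after subtracting the streptavidin-only scavenger bead signal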
# Rce1 inh: blocks yeast Ras-converting enzyme; Q03530; yeast membranes, quenched prenylated peptide cleavage fluorescence; calls only; 0.27% of 290,000 active;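 active = fall in fluorescence gain of 50% or more versus controls, with final raw signal at or below 3038400; inconclusive = same 50% fall but final raw signal above 3038400; inactive = fall in fluorescence gain under 50%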;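 note: plate controls were neutral control wells for no effect and wells lacking membranes for full effect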
# MEKK2 mut-MEK5: signal of MEK5 binding to mutant human MEKK2 PB1 domain | percent response, % at 10 µM | bead flow cytometry, Alexa488-MEK5 binding to MEKK2 mutant | 0.35% of 290,000 active; in the data active = percent response above about 24%, passing the limit was not always enough
# MEKK2 WT-MEK5: raises or lowers MEK5 binding to wildtype human MEKK2 PB1 domain | 1.1% of 290,000 active | Q9Y2U5 | AID 1531 | binding response (% of control), % at 10 µM | bead flow cytometry, Alexa488-MEK5 binding to MEKK2 WT; actives lie on both sides; in the data active = binding response below about 67% or above about 130%; inconclusive = no clear call, values can overlap the other calls; inactive = in between
# MEKK2wt confirm: raises or lowers MEK5 binding to wildtype human MEKK2, retest. shares compounds with MEKK3 PB1 HTS. 2.4% of 5,900 active. binding response (% of control), % at 10 µM. bead flow cytometry, Alexa488-MEK5 binding to MEKK2 WT; actives lie on both sides; in the data active = binding response below about 16% or above about 210%; inactive = in between
# MEKK2mut confirm: signal of MEK5 binding to mutant human MEKK2, retest. shares compounds with MEKK3 PB1 HTS. bead flow cytometry, Alexa488-MEK5 binding to MEKK2 mutant. percent response, % at 10 µM. 2% of 5,900 active; in the data active = percent response mostly above about 71%, no sharp cut-off; inactive = mostly below about 38%;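 note: higher means compound restores mutant binding toward wildtype level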
# MEKK3 confirm: MEKK3-MEK5 PB1 inhibition, single concentration confirmation. shares compounds with MEKK3 PB1 HTS. bead flow cytometry, Alexa488-MEK5 binding to MEKK3; hits give low values. binding response (% of control), % at 10 µM. 1.8% of 5,900 active;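 active = binding response below 72% of control, or above a set upper limit, though filed actives all read lower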;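 note: 100% = DMSO only wells and 0% = binding blocked by excess unlabeled MEK5; lower values mean stronger disruption of MEK5 binding to MEKK3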
# An asterisk follows results filed as active; i = inactive; ? = inconclusive; . = not tested or not shown; + = active, no number; [ ] = another dose, or the depositor's remark.
SMILES,UBC13 inh,MEKK3 PB1 HTS,Rce1 inh,MEKK2 mut-MEK5,MEKK2 WT-MEK5,MEKK2wt confirm,MEKK2mut confirm,MEKK3 confirm
C#CCOCCOCCOCCNc1nc(N2CCN(C(=O)[C@H](CCC(=O)O)n3cc(C(N)[C@H](C)CC)nn3)CC2)nc(N2CCN(C(=O)[C@H](Cc3cc4ccccc4[nH]3)n3cc(C(N)[C@H](C)CC)nn3)CC2)n1 (stereo partly specified),6.6,101.0,i,1.0,101.0,.,.,.
O=C1Cc2ccccc2Sc2cc(OCCCN3CCCCC3)ccc21,35.9,75.0*[inhibitor],i,1.0,108.0,118.0,-1.0,99.0
CCOC(=O)c1ccccc1NC(=O)Cc1ccc(OC)c(S(=O)(=O)N2CCOCC2)c1,8.7,.,.,.,.,.,.,.
c1cc(OCCCN2CCCCC2)ccc1CN1CCCCC1,13.7,113.0,i,33.0*,190.0*,139.0,31.0,106.0
O=c1[nH]ncc(NCc2ccc(Cl)cc2)c1Cl,-0.6,132.0*,i,0.0,107.0,99.0,-4.0,101.0
CCCCCCCCCn1c2c(c(=N)c3c1CCC3)CCCC2,41.3,110.0,.,45.0,177.0*,134.0,16.0,102.0
COC(=O)c1c(N2C(=O)CC(Sc3ccccc3C(=O)O)C2=O)sc2c1CCCC2 (stereo unspecified),0.1,100.0,i,2.0,99.0,.,.,.
COc1cc(C(=O)Nc2ccc3c(c2)C(=O)c2ccccc2C3=O)cc(OC)c1OC,.,92.0,i,6.0,104.0,.,.,.
O=C(CSc1ccc(Br)cc1)NC1CCCCCC1,-3.6,.,.,.,.,.,.,.
O=C(Cc1cn(-c2ccccc2)nc1-c1ccccc1)N1CCCCC1,0.8,99.0,i,-1.0,95.0,.,.,.
CC(C)c1nnc(NC(=O)CCC(=O)NC2CCCc3ccccc32)s1 (stereo unspecified),6.1,102.0,i,7.0,103.0,.,.,.
Cc1cc(C(=O)NNC(=S)NCC(C)C)cs1,1.7,75.0*[inhibitor],i,-2.0,91.0,98.0,9.0,104.0
COc1ccc(-c2cc(-n3c(C(F)(F)F)nc4ccccc43)n(CCC#N)n2)cc1,-4.3,82.0*[inhibitor],i,-7.0,86.0,98.0,-10.0,100.0
C=CCOc1ccc2ccccc2c1/C=N/O,-0.3,109.0,i,5.0,103.0,.,.,.
CCOC(=O)Cc1csc(NC(=S)NC(=O)c2cccc([N+](=O)[O-])c2)n1,-7.4,139.0*,i,1.0,108.0,106.0,4.0,103.0
O=C(Cn1[nH]c(=O)c2ccccc2c1=O)N1CCN(S(=O)(=O)c2ccc(Cl)cc2)CC1,-0.4,.,.,.,.,.,.,.
CCOc1ccccc1N1C(=O)CC(Sc2n[nH]c(-c3ccccc3)n2)C1=O (stereo unspecified),2.5,100.0,i,1.0,105.0,.,.,.
Clc1ccc(SCc2csc(N3CCOCC3)n2)cc1,5.2,74.0*[inhibitor],i,-32.0,75.0,95.0,-4.0,97.0
Cc1ccc(C#N)c(SCc2ccccc2F)n1,5.2,49.0*[inhibitor],i,-14.0,59.0,104.0,0.0,102.0
COc1c(F)c(F)c(C(=O)Nc2ccc(N3CCN(C(C)=O)CC3)c(Cl)c2)c(F)c1F,2.3,105.0,i,6.0,104.0,.,.,.
Cc1ccc(-n2cc(CNCC3CC(=O)N(C4CC4)C3)c(-c3cccc(C)c3)n2)cc1 (stereo unspecified),23.8,105.0,i,29.0,143.0*,126.0,12.0,100.0
CSc1ccc(/C=C/C(=O)NC(=O)c2ccccc2O)cc1,-7.4,128.0*,i,1.0,116.0,100.0,1.0,103.0
CC1=NN(c2ccccc2)C(=O)C1(C)[N+](=O)[O-] (stereo unspecified),-9.3,106.0,i,-2.0,108.0,.,.,.
COc1ccc2cnnc(SCC(=O)Nc3ccc(C(C)=O)cc3)c2c1OC,8.6,99.0,i,-2.0,97.0,.,.,.
CCn1cc(C(=O)O)c(=O)c2cc(F)c(N3CCNCC3)cc21,23.7,74.0*[inhibitor],i,-4.0,97.0,95.0,-5.0,103.0
CC(C)c1ccc(N2C(=O)/C(=C/N(C)C)SC2=S)cc1,?,100.0,i,6.0,62.0*[inhibitor],85.0,-10.0,88.0
C=CCn1c(SCC(=O)c2c(N)n(C)c(=O)n(C)c2=O)nnc1-c1ccncc1,6.4,105.0,i,-3.0,101.0,.,.,.

# From PubChem BioAssay
